Assay outcomes deposited in PubChem BioAssay by Broad Institute.
Wnt bcat act = Wnt/beta-catenin pathway activation; Wnt/beta-catenin reporter cell assay, activator, plate reader; activation, % at 9.35 µM; actives 1.2% (n = 300,000); AID 743398; in the data active means activation above about 30%, passing the limit was not always enough; inconclusive means no clear call, values can overlap the other calls
esBAF inh = SWI/SNF esBAF complex inhibition. mouse ES cells, Bmi1-luciferase knock-in reporter, 24 h; 100% = twice the neutral-well signal. reporter increase, % at 12.5 µM. actives 2% (n = 350,000); in the data active means activation above about 40%; inconclusive means no clear call, values can overlap the other calls;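 further: a rise in the Bmi1 reporter signal indicates esBAF inhibition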
MITF act = MITF TRPM1 promoter activation in melanoma cells. SK-MEL-5 TRPM1-promoter luciferase, 24 h; % of positive control, neutral wells = 0. activation, % at 12.5 µM. actives 0.75% (n = 300,000). AID 588334;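 active means mean activation of at least 80% with every replicate also reaching 80%; inconclusive means mean reaches 80% but some replicate falls short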
HSF-1 act = increases HSF-1 driven luciferase reporter signal | actives 1.7% (n = 300,000) | AID 504408 | activation, % at 9 µM | NIH3T3-HGL HSF-1 luciferase reporter, MG132, 8 h; 100% = twice DMSO control signal;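 active means mean replicate activation of at least 50% with a set share of replicates each reaching 50%; inconclusive means only one of those two conditions met; inactive means mean below 50% and too few replicates reaching it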
HSF1 inhib = HSF1 inhibition | NIH3T3-HGL HSE-luciferase, MG132-induced, luminescence 8 h; hits give low values | activity change, negative = inhibition, % at 7.5 µM (by protocol) | actives 0.77% (n = 300,000) | AID 2098;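 active means more than half of replicate wells show activity change below -50%, luminescence cut by over half; inconclusive means some wells, but at most half, below -50%; inactive means no replicate well below -50%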;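 further: luciferase reports HSF-1 transcriptional activity via heat shock element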
Numbers stand for hits; n = inactive; u = inconclusive; x = no result shown. Compounds with a hit are over-represented: about 3.8% of the library has one in this group of screens.

SMILES | Wnt bcat act | esBAF inh | MITF act | HSF-1 act | HSF1 inhib
COc1ccc(N=Cc2sc(O)c3ccccc23)cc1 | 34 | 82 | n | n | n
C[C@@H]1CN([C@H](C)CO)C(=O)CCCn2cc(nn2)CO[C@H]1CN(C)Cc1ccc(Cl)c(Cl)c1 | x | n | x | x | x
Cc1ccc(O)c(C2=Nc3ccccc3N=C(c3cccs3)C2)c1 | x | x | n | n | n
O=C(Nc1ccc(Cl)c([N+](=O)[O-])c1)c1ccc2c(c1)OCCO2 | n | 86.1 | 95.5 | n | n
Nc1c(-c2ccc(Cl)cc2)cnc2c(-c3ccccc3)cnn12 | 36 | n | n | n | n
Cc1cc(N/C=C/C(=O)c2cccc3ccccc23)no1 | x | n | n | n | n
O=C(NCC1CCCCC1)[C@H]1[C@H](CO)[C@H]2Cn3c(ccc(-c4ccccc4F)c3=O)[C@@H]1N2 | x | n | x | x | x
N#C/C(=C\c1ccc(Cl)cc1)c1nc2ccccc2o1 | n | x | n | 75 | n
COc1ccc(NC(=O)N(C)C[C@@H]2Oc3ccc(NS(=O)(=O)c4ccc(F)cc4)cc3CC(=O)N([C@@H](C)CO)C[C@H]2C)cc1 | x | n | x | x | x
C[C@@H]1CN([C@H](C)CO)C(=O)c2cccc(NC(=O)c3ccc(-c4nccs4)cc3)c2O[C@H]1CN(C)C(=O)Nc1cccc2ccccc12 | x | n | x | x | x
C[C@@H]1CN([C@@H](C)CO)C(=O)c2cccc(NC(=O)Nc3ccc4c(c3)OCO4)c2O[C@H]1CN(C)Cc1ccc(Cl)c(Cl)c1 | x | 55 | x | x | x
COC(=O)c1ccc(NC(=O)C2CC3CCC2C3)cc1 (stereo not drawn) | n | 47 | 98 | n | n
COc1ccccc1CNC(=O)c1csc(Cc2ccc(Cl)cc2)n1 | x | n | n | 100 | n
COc1cccc(-c2nc(N3CCN(c4ccccc4)CC3)c3ccccc3n2)c1O | x | n | n | 66 | n
C[C@@H]1CN([C@@H](C)CO)C(=O)c2cc(C#CC3(O)CCCC3)cnc2O[C@H]1CN(C)Cc1cccnc1 | x | n | x | x | x
Cc1ccc2cc3cc(C(=O)NC4CCCCC4)oc3nc2c1 | n | 47 | n | n | n
CC(Sc1nnnn1C)C(=O)Nc1ccc(Oc2ccccc2)cc1 (stereo not drawn) | n | n | n | n | -68
O=C(CN1c2ccccc2Sc2ccccc21)N/N=C/c1ccc(Cl)cc1 | n | x | x | 61 | n
COc1cccc(S(=O)(=O)N(C)C[C@@H]2Oc3cc(C#CCN(C)C)ccc3S(=O)(=O)N([C@@H](C)CO)C[C@H]2C)c1 | x | n | x | x | x
CCCNC(=O)c1cc(-c2ccc(Br)cc2)on1 | x | n | n | n | n
CCN(CC)c1ccc(/C=C2\SC(=O)N(C(C)C)C2=O)o1 | x | n | x | 295 | n
Cc1nc([N+](=O)[O-])c(Br)n1Cc1ccccc1 | n | x | x | 77.2 | n
O=S(=O)(Nc1cccnc1Cl)c1ccc(-c2ccccc2)cc1 | n | n | n | n | n
Cc1cc(Nc2ccc(F)c(F)c2)nc(-c2ccccc2O)n1 | n | n | n | n | n
CC(C)NC(=O)N[C@H]1CC[C@@H](CC(=O)NCCN2CCCC2)O[C@@H]1CO | x | n | x | x | x
SMILES | Wnt bcat act | esBAF inh | MITF act | HSF-1 act | HSF1 inhib
COc1cccc(CC(=O)N[C@@H](CCSC)c2nc3ccccc3[nH]2)c1 | n | x | n | n | -53.7
Oc1ccc(Br)cc1-c1cc(-c2ccccc2F)[nH]n1 | n | n | n | n | n
CO[C@H]1CN(C)C(=O)c2ccc(NC(C)=O)cc2OC[C@H](C)N(Cc2cccnc2)C[C@@H]1C | x | n | x | x | x
COc1cccc(NC(=O)CN(C)C(=O)c2ccc3c(c2)CC(c2ccccc2)OC3=O)c1 (stereo not drawn) | 48 | n | n | x | x
COc1ccc(C)cc1NC(=O)CCc1c(C)nn(-c2ccc(N3CCCCC3)nn2)c1C | n | 61 | n | n | n
Fc1ccc(OCc2nc3ccccc3s2)cc1 | 59 | x | n | n | n
N/C(=N\OC(=O)c1ccc(Cl)cc1Cl)c1ccccn1 | n | x | n | n | -65.1
O=C(C=Cc1ccccc1)Nc1ccccc1 | n | n | n | x | x
CC(C)C#Cc1cnc2c(c1)C(=O)N([C@@H](C)CO)C[C@@H](C)[C@H](CN(C)C(=O)c1cccc(F)c1)O2 | x | n | x | x | x
CCn1ncc(C(=O)Nc2cccc(Cl)c2)c1C | n | 53.4 | n | 62.0 | n
COc1ccc(N=Cc2c(O)c3ccccc3n2C(C)=O)cc1 | 30 | n | n | n | n
O=C(Nn1c(SCc2cccc([N+](=O)[O-])c2)nc2ccccc2c1=O)c1ccccc1 | 43 | x | n | n | n
C[C@@H]1CN([C@H](C)CO)C(=O)c2cccc(NC(=O)Nc3ccc4c(c3)OCO4)c2O[C@@H]1CN(C)Cc1ccc(C(=O)Nc2ccccc2N)cc1 | x | n | x | x | x
COc1ccc(NC(=O)c2cccc(F)c2)cc1Cl | x | 77 | n | n | n
NC(=O)c1c(NC(=O)c2ccccc2F)sc2c1CCCC2 | n | 64.9 | n | 75.0 | n
C/C=C/c1ccc2c(c1)O[C@@H](CN(C)Cc1ccc(C(=O)O)cc1)[C@H](C)CN([C@H](C)CO)S2(=O)=O | x | n | x | x | x
Cn1cnc(S(=O)(=O)N2CCCC(c3cc(C(=O)Nc4ccc(F)c(Cl)c4)no3)C2)c1 (stereo not drawn) | n | 53 | x | x | x
Cc1cc(C(=O)OCC(=O)N2CCOCC2)c(C)n1-c1ccccc1 | n | n | n | x | x
Cc1cccc(S(=O)(=O)N[C@H]2CC[C@H](CCn3cc(-c4ccccn4)nn3)O[C@H]2CO)c1 | x | n | x | x | x
CC(C)N1C(=O)S/C(=C/c2ccc3c(c2)n(C)c(=O)n3C)C1=O | x | n | x | n | n
CCOC(=O)c1c(C)c(C(=O)Nc2ccc3c(c2)OCCO3)c(C)n1CC | x | n | n | n | n
Cc1ccc(S(=O)(=O)NCC[C@@H]2CC[C@H](NC(=O)c3ccccn3)[C@@H](CO)O2)cc1 | x | n | x | x | x
CCOC(=O)c1c(-c2ccc(C)o2)csc1NC(=S)NC(=O)N(C)C | n | n | n | 55.6 | n
CC(=O)Nc1cccc(-c2nnc(-c3ccccc3)o2)c1 | 35 | u | x | n | n
CC/C(=N\n1nnnc1Nc1ccccc1)c1ccccc1 | n | n | x | n | n
SMILES | Wnt bcat act | esBAF inh | MITF act | HSF-1 act | HSF1 inhib
O=c1cc(CSc2ccc(Cl)cc2)nc(N2CCCCC2)[nH]1 | n | n | x | 65 | n
COc1ccc(/C=C/c2nc3ccccc3n2Cc2ccc(OC)c(OC)c2)cc1 | n | u | 108 | n | n
COc1ccc(S(=O)(=O)Nc2ccc3c(c2)C(=O)N([C@@H](C)CO)C[C@H](C)[C@@H](CN(C)S(=O)(=O)c2ccc(OC)cc2)O3)cc1 | x | n | x | x | x
COC(=O)CCC(=O)c1oc2ccc(OC)cc2c1N | x | n | 109 | n | n
CC=Cc1ccc2n(c1=O)C[C@H]1[C@H](CO)[C@@H](C(=O)NCC)N(CC3CCOCC3)[C@@H]21 (mixture of isomers) | x | n | x | x | x
C(=N\Nc1nc2ccccc2[nH]1)/c1c[nH]c2ccccc12 | x | x | 123 | 309 | n
